Source: PubChem
Jurkat NFkB inh: inhibitors of the PMA/ionomycin-induced NF-kB reporter in Jurkat cells; PMA/ionomycin-induced NF-kB luciferase reporter, luminescence; inhibition, % at 4 µM; 330,000 tested, 0.53% active; in the data active = inhibition above about 50%
Mdm2 MdmX PPI: inhibitors of human Mdm2/MdmX interaction | O15151+Q00987 | SaOS-2 split-luciferase Mdm2/MdmX complementation, luminescence | inhibition, % at 8 µM | 330,000 tested, 3% active | AID 485346;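 active = inhibition of at least 50% at 8 µM in the primary screen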
Target sequence (O15151 whole entry, looked up): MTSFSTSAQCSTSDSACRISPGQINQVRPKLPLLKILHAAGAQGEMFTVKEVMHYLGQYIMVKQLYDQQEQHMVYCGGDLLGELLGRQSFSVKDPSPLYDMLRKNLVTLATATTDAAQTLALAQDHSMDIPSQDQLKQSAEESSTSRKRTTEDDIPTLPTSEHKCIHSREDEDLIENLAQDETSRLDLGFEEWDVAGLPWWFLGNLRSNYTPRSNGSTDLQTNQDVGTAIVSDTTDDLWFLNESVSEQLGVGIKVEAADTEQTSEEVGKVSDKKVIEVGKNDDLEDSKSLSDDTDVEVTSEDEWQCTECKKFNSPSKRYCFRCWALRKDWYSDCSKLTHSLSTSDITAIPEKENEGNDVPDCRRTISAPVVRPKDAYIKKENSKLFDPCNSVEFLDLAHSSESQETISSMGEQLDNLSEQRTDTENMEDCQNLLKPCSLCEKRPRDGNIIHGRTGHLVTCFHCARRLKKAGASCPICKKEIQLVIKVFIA
Target sequence (Q00987 whole entry, looked up): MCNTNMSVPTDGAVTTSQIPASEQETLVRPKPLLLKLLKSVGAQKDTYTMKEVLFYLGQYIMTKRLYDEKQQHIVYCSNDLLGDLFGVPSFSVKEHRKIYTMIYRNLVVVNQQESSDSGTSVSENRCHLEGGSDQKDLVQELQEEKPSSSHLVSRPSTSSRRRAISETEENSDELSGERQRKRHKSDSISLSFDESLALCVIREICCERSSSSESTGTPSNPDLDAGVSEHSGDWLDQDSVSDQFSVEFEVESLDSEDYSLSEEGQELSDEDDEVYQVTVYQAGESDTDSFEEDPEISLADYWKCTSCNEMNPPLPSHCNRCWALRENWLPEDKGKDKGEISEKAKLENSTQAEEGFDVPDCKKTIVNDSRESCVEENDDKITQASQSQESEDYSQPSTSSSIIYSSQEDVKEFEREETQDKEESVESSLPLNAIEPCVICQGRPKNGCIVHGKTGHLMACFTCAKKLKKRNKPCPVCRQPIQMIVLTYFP
697 NFkB inh: inhibitors of the PMA/ionomycin-induced NF-kB reporter in 697 B cells; 330,000 tested, 0.33% active; 697 B-cell NF-kB luciferase reporter, 16 h; inhibition, % at 4 µM; in the data active = inhibition above about 35%
Shn3 inh set2: inhibitors of Schnurri-3 3'UTR reporter in osteoblasts; Clone20 osteoblast Shn3 3'UTR firefly luciferase, 24 h; inhibition, % at 12.5 µM; 360,000 tested, 0.52% active; AID 588674;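 active = mean inhibition of at least 75% with every replicate also reaching 75%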;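 note: 0% = median of neutral control wells and 100% = pilot-screen positive control compound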
Gli-Sufu block: blocks Gli-Sufu signaling in a luciferase reporter. Sufu-KO-LIGHT fibroblasts, Gli luciferase reporter luminescence. inhibition, % at 5 µM. 340,000 tested, 0.74% active;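 active = inhibition above about 55%, limit read from the data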;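 note: 0% = DMSO-treated cells and 100% = wells with medium but no cells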
Mdm2 MdmX conf: human Mdm2/MdmX binding inhibition, confirmed; 10,000 tested, 55% active; AID 489028; inhibition, % at 8 µM; luminescent assay; shares compounds with Mdm2 MdmX PPI; in the data active = inhibition above about 40%
FLuc counter: full-length luciferase inhibition in Mdm2/MdmX counter-screen; shares compounds with Mdm2 MdmX PPI; SaOS-2 full-length luciferase counterscreen, luminescence; inhibition, % at 8 µM; 6,200 tested, 77% active;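 active = mean inhibition at 8 µM reaching about 37%, which flags the compound as non-specific, limit read from the data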;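 note: p53-null SaOS-2 cells with luciferase driven by a doxycycline-inducible promoter; compound on cells about two nights before reading with doxycycline added after day one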
Numbers without * were called inactive; x = not tested or not shown. This is a sample that favours compounds with a hit; in the whole collection about 3.8% have one here.

SMILES	Jurkat NFkB inh	Mdm2 MdmX PPI	697 NFkB inh	Shn3 inh set2	Gli-Sufu block	Mdm2 MdmX conf	others
Cc1ccc2c(c1)[C@H]1[C@H](CO2)[C@H](c2ccccc2)[C@]2(C)C(=O)Nc3cc(F)ccc3C(=O)N12	29.6	57.9*	12.6	37.8	5.8	30.4
O=C1CN(C(=O)c2ccccc2)C(c2ccccc2)c2cc(F)ccc2N1 (stereo not given)	-22.2	24.3	10.3	1.6	2.2	x
O=C(NC(O)C(=O)c1ccccc1)c1ccccn1 (stereo not given)	7.0	17.2	4.8	-13.5	-4.8	x
CN(C)CCCN1c2ccccc2Sc2ccc(Cl)cc21	-11.3	67.9*	11.1	-11.2	13.3	13.2
O=C(COc1ccc(Br)cc1CNCCc1ccccc1)NCc1ccccc1	-18.7	55.7*	-8.1	1.4	-1.1	29.6
Cc1ccc(C(=O)NCCN2C3=NC[C@@H](Cc4ccccc4)N3C[C@H]2Cc2ccc(O)cc2)cc1Br	-4.2	81.2*	13.2	12.0	17.3	25.4
CN(C)CCCNc1cc(C(C)(C)C)nc2c(-c3ccc(Cl)cc3)cnn12	49.5	97.7*	2.4	-42.8	-13.3	71.7*	FLuc counter=50.5*
COc1cccc(CNC(=O)C(=O)NCC2OCCCN2S(=O)(=O)c2cc(C)ccc2C)c1 (stereo not given)	20.1	-10.0	-4.3	12.8	6.8	x
CC(C)[C@H](NC(=O)N1CC(=O)Nc2ccccc21)C(=O)Nc1nccs1	10.6	10.7	-9.4	-17.3	-15.2	x
O=C(CSc1nc2ccccc2c(=O)n1-c1ccccc1)N1CCCc2ccccc21	-3.0	6.0	0.1	0.6	4.0	x
Cc1ccc2c(C)nc(Nc3nc(CSc4nnnn4-c4ccccc4)cc(=O)[nH]3)nc2c1	4.7	88.8*	11.2	-17.7	15.2	61.0*	FLuc counter=62.6*
CCOC(=O)c1c(NC(=O)N/N=C/c2ccccc2OCC)sc(C(C)=O)c1C	x	x	x	-1.0	6.9	x
COc1ccc(S(=O)(=O)N2CCC(C(=O)Nc3ccc(S(=O)(=O)N4CCCC4)cc3)CC2)cc1OC	-6.9	11.2	-11.0	-7.7	-7.6	x
Cc1cc(NC(=O)CSc2nc(-c3ccco3)cc(C(F)(F)F)n2)no1	46.4	65.0*	-25.7	41.9	-2.4	52.8*	FLuc counter=76.7*
COc1cc(OC)cc(C(=O)O/N=C(\N)c2cccc(C)c2)c1	-14.1	72.6*	-29.2	-23.7	-24.8	43.8*	FLuc counter=105.0*
O=C(NNC(=O)c1cc(-c2ccc(Cl)cc2)nc2ccccc12)c1csc(N2CCOCC2)n1	1.6	20.6	8.2	5.7	-1.0	x
NS(=O)(=O)c1ccc(N=Nc2c(-c3ccccc3)[nH]n(-c3nc(-c4ccccc4)cs3)c2=O)cc1	1.8	81.4*	2.3	32.1	47.0	28.3
N/C(=N\N=C/c1ccc(F)cc1)N/N=C\c1ccc(F)cc1	-13.1	60.4*	-5.7	14.0	23.6	3.7
Cc1ccc(C2(C(F)(F)F)NC(=O)N3CCN=C3S2)cc1 (stereo not given)	-7.6	27.8	10.4	-7.4	7.2	x
COc1ccc(CN2CCN(C(c3ccc(F)cc3)c3ccc(F)cc3)CC2)c(OC)c1OC	-5.7	80.9*	3.2	-13.2	-7.5	44.8*	FLuc counter=68.8*
CCN(CC)C(=O)/C(=C/c1cn(S(=O)(=O)N(C)C)c2ccccc12)NC(=O)c1ccc(OC)cc1	-8.4	61.3*	-1.7	18.5	13.8	23.6
CCCCCCOc1ccc(/C(C)=N/NC2=NCCN2)cc1	48.8	90.2*	-57.1	9.5	21.0	31.1
Cc1nc2ccc(NC(=O)c3ccc(Cl)c(S(=O)(=O)N(C)c4ccccc4)c3)cc2s1	16.4	12.1	-52.6	76.4	7.4	x
CC(C)Cn1c(N)c(C(=O)COC(=O)c2ccc(Br)cc2)c(=O)n(C)c1=O	-4.3	27.9	-28.2	36.3	8.3	x
CN(C)CCCN(C(=O)c1ccc2c(c1)CCCC2)c1nc2ccc(F)cc2s1	-11.9	37.6	-38.4	-12.6	5.3	x
SMILES	Jurkat NFkB inh	Mdm2 MdmX PPI	697 NFkB inh	Shn3 inh set2	Gli-Sufu block	Mdm2 MdmX conf	others
CCOc1ccc(-n2c(C)c(C(C)=O)c3cc(O)ccc32)cc1	23.5	53.5*	-25.7	3.7	-7.4	55.5*	FLuc counter=31.2
CCOc1cc(CNCCO)cc(Br)c1OCc1ccc(Cl)cc1	35.6	80.2*	26.7	-13.2	-7.1	20.9
C=C1C(=O)OCC2C(C(=O)O)=CC3C(C)C(C)=CC123 (stereo not given)	x	x	x	12.2	x	x
COc1ccc(/C=C/C(=O)Nc2ccc3nc4n(c(=O)c3c2)CCCC4)cc1OC	-3.9	59.8*	-6.0	0.6	-1.7	13.6
CCN(CC)C(=O)C1=C(C)N(Cc2ccccc2)C(=O)C(CC(=O)NC2CCCCC2)C1 (stereo not given)	x	x	x	1.4	x	x
CCNC(=S)N1C2CCC1CC(NC(=O)Nc1ccc(C(=O)OCC)cc1)C2 (stereo not given)	-5.6	0.9	13.9	18.1	-1.4	x
NC(=O)c1ccc(N=Nc2c(-c3ccccc3)[nH]n(-c3ccccc3)c2=O)cc1	3.6	92.5*	-3.6	x	x	84.9*	FLuc counter=108.2*
COc1ccc(OCc2cc(C(=O)N[C@H]3CCCCNC3=O)no2)c(Cl)c1	-41.9	1.1	-46.9	-82.5	-14.4	x
CCc1c(C2(O)CCCCC2)[nH]c2ccc(C(F)(F)F)cc12	11.2	81.7*	-210.8	46.2	-5.7	36.9
O=C1N/C(=N\N=C\c2cccnc2)SC1Cc1ccc(SC(F)F)cc1 (stereo not given)	-1.0	64.3*	-33.8	60.8	26.8	72.3*	FLuc counter=43.5*
CCN(C(=O)C(C)Sc1nnc(-c2ccncc2)n1C)C1CCCCC1 (stereo not given)	-1.7	-21.8	14.2	1.1	4.1	x
CC(NC(=O)C1CCN(S(=O)(=O)c2cc([N+](=O)[O-])ccc2Cl)CC1)c1ccccc1 (stereo not given)	-17.2	12.0	4.6	-43.1	14.7	x
O=C(Cn1nnc(-c2ccccc2)n1)N/N=C/c1cccc([N+](=O)[O-])c1O	-4.5	6.8	12.3	-22.2	14.0	x
CC[C@H](C)[C@@H](CNC)NC[C@@H](Cc1ccc(O)cc1)NCC(C)(C)C	1.3	38.8	10.3	18.3	5.8	x
O=C(Nc1cccc(F)c1)c1cc(S(=O)(=O)N2CCC(C(=O)O)CC2)ccc1F	-7.0	15.2	15.3	-15.8	-1.2	x
Cc1ccc(C(=O)NC(NCC2CCCO2)C(Cl)(Cl)Cl)cc1 (stereo not given)	5.9	13.8	-7.4	14.3	13.7	x
O=C(NNC(=O)c1ccccc1OCc1ccc(F)cc1)c1ccccc1O	17.3	69.0*	-30.6	65.1	24.1	73.1*	FLuc counter=31.1
Clc1ccc(-[n+]2c(-c3cccc(Br)c3)[nH]c3nc4ccccc4nc32)cc1	11.5	60.8*	-11.2	3.4	22.5	15.3
